Some of the results follow. Values without a mark were called inactive. Calls of active or inactive are those of the source.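 The calls were made as follows: active = average inhibition across triplicates above the hit cutoff set in the primary screen (cut at about 32% in these data); inactive = the rest.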
Target: Female germline-specific tumor suppressor gld-1 (Caenorhabditis elegans) (UniProt Q17339)
Assay: C. elegans GLD-1 RNA interaction blockers – biochemical, fluorescence polarization, triplicate, confirmation (AID 2459);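 also: 0% = GLD-1 with RNA probe and DMSO and 100% = wells lacking GLD-1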
Conditions: GLD-1/FL-TGE RNA fluorescence polarization, at 5.96 µM, active compounds read high

Chain of Female germline-specific tumor suppressor gld-1 (Caenorhabditis elegans) (Q17339 whole entry, looked up): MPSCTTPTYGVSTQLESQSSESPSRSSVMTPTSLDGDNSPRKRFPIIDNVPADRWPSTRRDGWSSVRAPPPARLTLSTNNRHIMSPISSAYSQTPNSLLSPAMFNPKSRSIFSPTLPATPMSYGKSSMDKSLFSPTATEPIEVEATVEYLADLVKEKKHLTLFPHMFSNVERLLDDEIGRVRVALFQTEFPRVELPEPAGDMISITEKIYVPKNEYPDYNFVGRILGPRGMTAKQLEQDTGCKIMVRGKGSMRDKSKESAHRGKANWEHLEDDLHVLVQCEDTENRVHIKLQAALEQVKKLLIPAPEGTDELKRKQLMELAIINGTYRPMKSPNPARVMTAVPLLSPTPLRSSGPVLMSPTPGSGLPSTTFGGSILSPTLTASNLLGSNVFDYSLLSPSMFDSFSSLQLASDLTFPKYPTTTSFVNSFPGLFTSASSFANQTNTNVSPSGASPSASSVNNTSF

| SMILES | inhibition |
| --- | --- |
| CC(NC(=O)CSc1nc2c(cc1C#N)CN(C)CC2)c1ccccc1 (stereo not given) | -6.45% |
| COc1ccc(Nc2ccc([N+](=O)[O-])cn2)cn1 | 18.7% |
| COC(=O)c1sc(NC(=S)NC(=O)c2ccc(C)cc2)nc1C | -1.92% |
| N#C/C(=C(\O)C(F)(F)F)c1nnc2n1CCCCC2 | -8.93% |
| O=c1[nH]c(=O)c2nc3ccccc3nc2[nH]1 | 101% (active) |
| CCCn1c(C2CCCN2c2nc(-c3ccc(C)cc3)cs2)nc2cc(Cl)c(N3CCCCC3)cc21 (stereo not given) | -4.07% |
| CCOc1cc(C2C(C(=O)OC)=CN(C3CCCC3)C=C2C(=O)OC)cc(Br)c1O | 31.8% (active) |
| C=C1CCN([C@@H](Cc2ccccc2)C(=O)N2CCOCC2)S(=O)(=O)c2ccccc21 | -0.33% |
| Cc1ccc(/C=N/NC(=O)COc2ccccc2-c2ccccc2)cc1 | -5.49% |
| COCCOC(=O)c1sc(=S)n(CCOC)c1N | 47.7% (active) |
| COc1ccc(-c2nc(CS(=O)CC(=O)NCc3ccccn3)c(C)o2)cc1 (stereo not given) | 61.1% (active) |
| CC1CC(C)CN(S(=O)(=O)c2cccc(C(=O)N3C(=O)c4cccc(N)c4C3=O)c2)C1 (stereo not given) | 1.78% |
| CNC(=S)NNC(=O)c1oc2nc(-c3ccccc3)cc(-c3ccco3)c2c1N | -4.28% |
| N#CC1=C(N)C(C#N)(C#N)[C@H](c2ccsc2)[C@H]2COCC=C12 | 7.34% |
| CN(C)c1ccc(Nc2c3c4c(cccc4n(C)c2=O)C(=O)c2ccccc2-3)cc1 | 63.3% (active) |
| CCOc1ccc2nc(N3CCCN(C(=O)Nc4ccccc4C)CC3)c(C#N)cc2c1 | 52.2% (active) |
| Cc1cc2ccccc2n1CCC(=O)O | 10.1% |
| Cc1ccccc1Nc1nc(N)nc(CSc2nnc3ccccn23)n1 | -3.26% |
| O=C1c2ccccc2C(=O)c2c1cccc2N1CCN(CCO)CC1 | 16.5% |
| COc1cc([C@H](Cc2ccccc2)NC(C)=O)oc(=O)c1 | 25.8% |
| CCCN(CC(=O)Nc1ccccc1OC)C(=O)CCC(=O)c1ccc(F)cc1 | -0.97% |
| COc1ccc2[nH]c(C)c(CCN(Cc3cccs3)C(=S)Nc3ccccc3OC)c2c1 | -3.16% |
| O=c1[nH]cccc1-c1nc2ccccc2n1Cc1ccc(Cl)cc1 | -6.98% |
| CN(CCOc1ccccc1)C(=O)c1cc(-c2ccco2)nc2ccccc12 | -3.07% |
| Cc1ccc(C)c(S(=O)(=O)N2CCN(C(=O)Nc3ccccc3)CC2)c1 | 2.41% |
| O=C1c2ccccc2-c2ncnc3c(N4CCOCC4)cc(N4CCOCC4)c1c23 | -4.23% |
| Oc1ccc2ccccc2c1N=Nc1nccs1 | 8.17% |
| COC(=O)c1cc(CNC(=O)CC(C)c2ccccc2)ccc1OC (stereo not given) | -6.47% |
| COc1cc(C(=O)NCc2ccc3c(c2)cc(C)n3C)cc(OC)c1OC | 5.96% |
| COC(=O)CCCC1=CC2=CC(=O)C(C)(OC(=O)c3cccs3)C(=O)C2=CN1c1cccc(C#N)c1 (stereo not given) | 8.48% |

Source: PubChem BioAssay AID2459 (The Scripps Research Institute Molecular Screening Center, 2010)
